Assay outcomes: PubChem, several laboratories
Rows were chosen to be rich in hits. Some 4.9% of all compounds tested hit in one or more screens of this group.
Calb FLC – affects C. albicans growth with fluconazole; C. albicans CaCi-2 (fluconazole-resistant clinical isolate) + fluconazole, Alamar Blue growth, 48 h; growth inhibition, % (no concentration beside the values); hit rate 0.57% among 300,000; AID 1979;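 active means growth inhibition above about 58% in most replicates, limit read from the data, passing the limit was not always enough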;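 further: all wells also contain fluconazole at 8 µg/ml as a sub-toxic cotreatment; 0% = median of DMSO wells and 100% = median of geldanamycin control wells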
Beta cell apopt – blocks beta cell apoptosis; AID 435005; protection from apoptosis, % (concentration not given with the values); hit rate 0.8% among 300,000; INS-1E cytokine-induced death, ATP luminescence, 48 h; percent of positive-control rescue, neutral wells zero;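 active means Every replicate reaches about 75%, or at least half do and their mean reaches it too, limit read from the data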;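 further: 0% = cytokine-treated negative control wells and 100% = positive control rescue; higher means more ATP so stronger rescue from cytokine killing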
CSC inhib – cancer stem cell inhibition | hit rate 1.1% among 300,000 | cancer stem cell-like cells viability, luminescence | inhibition, % at 7.5 µM; in the data active means inhibition above about 75%; tested in HMLE shEcad cells
Mdm2 MdmX PPI – inhibitors of human Mdm2/MdmX interaction | O15151+Q00987 | SaOS-2 split-luciferase Mdm2/MdmX complementation, luminescence | inhibition, % at 8 µM | hit rate 3% among 330,000;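 active means inhibition of at least 50% at 8 µM in the primary screen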
Target sequence (O15151 whole entry, looked up): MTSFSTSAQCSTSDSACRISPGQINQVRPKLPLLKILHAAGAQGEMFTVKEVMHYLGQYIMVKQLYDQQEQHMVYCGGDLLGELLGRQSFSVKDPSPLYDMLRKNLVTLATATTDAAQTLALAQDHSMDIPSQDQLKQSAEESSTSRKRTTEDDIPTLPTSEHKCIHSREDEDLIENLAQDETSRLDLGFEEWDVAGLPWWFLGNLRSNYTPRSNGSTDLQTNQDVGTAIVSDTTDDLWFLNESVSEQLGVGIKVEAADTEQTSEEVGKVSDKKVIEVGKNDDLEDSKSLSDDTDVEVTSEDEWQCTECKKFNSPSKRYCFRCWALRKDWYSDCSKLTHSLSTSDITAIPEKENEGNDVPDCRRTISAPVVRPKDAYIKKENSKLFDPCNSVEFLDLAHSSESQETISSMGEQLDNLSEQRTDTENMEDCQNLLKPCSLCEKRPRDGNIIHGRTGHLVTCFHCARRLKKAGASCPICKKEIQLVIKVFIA
Target sequence (Q00987 whole entry, looked up): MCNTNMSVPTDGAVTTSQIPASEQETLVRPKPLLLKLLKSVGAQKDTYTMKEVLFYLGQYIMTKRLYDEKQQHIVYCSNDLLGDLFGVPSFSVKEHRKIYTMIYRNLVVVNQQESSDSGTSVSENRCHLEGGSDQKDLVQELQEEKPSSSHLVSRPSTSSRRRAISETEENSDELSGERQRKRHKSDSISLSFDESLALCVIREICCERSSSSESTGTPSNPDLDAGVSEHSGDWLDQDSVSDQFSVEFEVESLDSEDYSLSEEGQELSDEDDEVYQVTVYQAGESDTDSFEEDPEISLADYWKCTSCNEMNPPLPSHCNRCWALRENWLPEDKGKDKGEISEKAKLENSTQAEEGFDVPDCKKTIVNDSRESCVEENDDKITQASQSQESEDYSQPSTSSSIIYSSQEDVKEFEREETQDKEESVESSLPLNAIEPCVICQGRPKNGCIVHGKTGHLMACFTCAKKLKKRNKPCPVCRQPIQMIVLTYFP
PP5 inh – PP5 (human) phosphatase inhibition; AID 1987; hit rate 0.18% among 320,000; inhibition, % at 6.7 µM; purified PP5c, OMFP substrate fluorescence;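 active means inhibition above the campaign's mean inhibition across all tested compounds plus 3 SD, cut at about 9.5% in these data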;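 further: 0% = DMSO only and 100% = 100 µM cantharidin control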
PP1 counter – blocks human PP1-alpha phosphatase, a PP5 counter-screen; P62136; purified PP1alpha, OMFP fluorescence; inhibition, % at 6.7 µM; hit rate 0.9% among 320,000; AID 2235;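 active means inhibition above the mean inhibition of all tested compounds plus 3 SD, computed separately for each screening campaign, cut at about 15% in these data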
Mdm2 MdmX conf – human Mdm2/MdmX binding inhibition, confirmed. shares compounds with Mdm2 MdmX PPI. luminescent assay. inhibition, % at 8 µM. hit rate 55% among 10,000. AID 489028; in the data active means inhibition above about 40%
Full FLuc ctr – counter-screen for Mdm2/MdmX inhibitors: full-length luciferase; shares compounds with Mdm2 MdmX PPI; SaOS-2 full-length luciferase counterscreen, luminescence; inhibition, % at 8 µM; hit rate 77% among 6,200; AID 504607;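 active means mean inhibition at 8 µM reaching about 37%, which flags the compound as non-specific, limit read from the data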;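 further: p53-null SaOS-2 cells with luciferase driven by a doxycycline-inducible promoter; compound on cells about two nights before reading with doxycycline added after day one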
Numbers without * were called inactive.

Results for Cc1nccc(-c2ccc(-n3cnc4ccccc43)cc2)n1 ?
Calb FLC: 2; Beta cell apopt: -3; CSC inhib: 3; Mdm2 MdmX PPI: 32; PP5 inh: -1; PP1 counter: 10

How did COc1cc(Cn2c(-c3nonc3N)nc3ccccc32)ccc1C do in these assays?
Calb FLC: -3; Beta cell apopt: 13; CSC inhib: 59; Mdm2 MdmX PPI: 55*; PP5 inh: -3; PP1 counter: 1; Mdm2 MdmX conf: 62*; Full FLuc ctr: 46*

What do the screens show for `CCC(=O)N1CCN(c2nc(CC)nc3sc4c(c23)CCCC4)CC1`?
Calb FLC: -9; Beta cell apopt: 2; CSC inhib: -6; Mdm2 MdmX PPI: 19; PP5 inh: 3; PP1 counter: 2

How did Cc1ccc(-n2ncc(C(=O)Nc3ccc(Cl)cc3)c2C2CCNCC2)cc1C do in these assays?
Calb FLC: -12; Beta cell apopt: -17; CSC inhib: 5; Mdm2 MdmX PPI: 61*; PP5 inh: 4; PP1 counter: 0; Mdm2 MdmX conf: 54*; Full FLuc ctr: 77*

Results for Nc1cc(N)nc(SCC(=O)Nc2cc(S(=O)(=O)N3CCOCC3)ccc2Cl)n1 ?
Calb FLC: -5; Beta cell apopt: -1; CSC inhib: -1; Mdm2 MdmX PPI: 23; PP5 inh: 2; PP1 counter: 0

What do the screens show for `CN(C)CCNC(=O)/C=C/c1cn(-c2ccccc2)nc1-c1cc2ccccc2oc1=O`?
Calb FLC: -1; Beta cell apopt: 7; CSC inhib: 0; Mdm2 MdmX PPI: 28; PP5 inh: -2; PP1 counter: -2

Results for CNC(=O)CCN(Cc1ccco1)S(=O)(=O)c1ccc(OC)c(OC)c1 ?
Calb FLC: 8; Beta cell apopt: 4; CSC inhib: -11; Mdm2 MdmX PPI: 16; PP5 inh: 0; PP1 counter: 0

How did CCCCN(CC)CCCNC(=O)c1cc2c(-c3ccc(OC)c(OC)c3)nn(C)c2s1 do in these assays?
Calb FLC: -9; Beta cell apopt: -1; CSC inhib: -2; Mdm2 MdmX PPI: 57*; PP5 inh: -1; PP1 counter: 1; Mdm2 MdmX conf: 67*; Full FLuc ctr: 82*

What do the screens show for `O=C(O)c1ccccc1Nc1cc(Cl)c2nonc2c1[N+](=O)[O-]`?
Calb FLC: 26; Beta cell apopt: 1; CSC inhib: -10; Mdm2 MdmX PPI: 4; PP5 inh: 2; PP1 counter: -4

How did Cc1cccc2cc(CN(C(=O)c3cnccn3)C3CCCCC3)c(Cl)nc12 do in these assays?
Calb FLC: -2; Beta cell apopt: -4; CSC inhib: 11; Mdm2 MdmX PPI: 84*; PP5 inh: 5; PP1 counter: -1; Mdm2 MdmX conf: 83*; Full FLuc ctr: 36*

How did COc1ccc(Nc2oc(COc3ccc(Cl)cc3)nc2C#N)cc1 do in these assays?
Calb FLC: -8; Beta cell apopt: 3; CSC inhib: 29; Mdm2 MdmX PPI: 61*; PP5 inh: 8; PP1 counter: 3; Mdm2 MdmX conf: 44*; Full FLuc ctr: 77*

How did O=C(Nc1cccc(Cl)c1)c1cccc(N2C(=O)C3CC=CCC3C2=O)c1 (stereo not drawn) do in these assays?
Calb FLC: 13; Beta cell apopt: -9; CSC inhib: -11; Mdm2 MdmX PPI: -1; PP5 inh: 3; PP1 counter: -4

How did C=CCOc1ccccc1CNc1ccc2c(c1)OCCO2 do in these assays?
Calb FLC: -10; Beta cell apopt: 9; CSC inhib: 12; Mdm2 MdmX PPI: 64*; PP5 inh: -2; PP1 counter: 0; Mdm2 MdmX conf: 65*; Full FLuc ctr: 69*

How did O=S(Cc1ccc(Br)cc1)Cc1nnc(SCc2ccc(Cl)cc2)n1-c1ccccc1 (stereo not drawn) do in these assays?
Calb FLC: 52; Beta cell apopt: 40; CSC inhib: 7; Mdm2 MdmX PPI: 50*; PP5 inh: 8; PP1 counter: 13; Mdm2 MdmX conf: 40; Full FLuc ctr: 70*

How did Cc1oc(-c2ccc(Cl)cc2)cc1C(=O)NC1CCN(Cc2ccccc2)CC1 do in these assays?
Calb FLC: -6; CSC inhib: 14; Mdm2 MdmX PPI: 60*; PP5 inh: 2; PP1 counter: -2; Mdm2 MdmX conf: 28

How did CC(C)c1ccc(Nc2nnns2)cc1 do in these assays?
Calb FLC: -5; Beta cell apopt: -10; CSC inhib: -19; Mdm2 MdmX PPI: -10; PP5 inh: 1; PP1 counter: -2

What do the screens show for `O=C(Nc1nccs1)c1ccc(N2CCOCC2)c([N+](=O)[O-])c1`?
Calb FLC: 9; Beta cell apopt: 2; CSC inhib: 16; Mdm2 MdmX PPI: -77; PP5 inh: 1; PP1 counter: -2

How did CCOC(=O)c1ccc(S(=O)(=O)Nc2cc(S(=O)(=O)N3CCOCC3)ccc2O)cc1 do in these assays?
Beta cell apopt: -6; CSC inhib: -5; Mdm2 MdmX PPI: 5

What do the screens show for `CN1CCN(C2Cc3ccc(F)cc3Sc3cc(F)c(Cl)cc32)CC1` (stereo not drawn)?
Calb FLC: 42; CSC inhib: 101*; Mdm2 MdmX PPI: 65*; PP5 inh: 5; PP1 counter: 9; Mdm2 MdmX conf: 41*; Full FLuc ctr: 57*

What do the screens show for `CCOC(=O)c1c(-c2ccccc2)oc2ccc(OCC(O)CNCCN(C)C)cc12` (stereo not drawn)?
Calb FLC: -24; Beta cell apopt: 19; CSC inhib: 55; Mdm2 MdmX PPI: 95*; PP5 inh: 2; PP1 counter: -8; Mdm2 MdmX conf: 48*; Full FLuc ctr: 35

How did COc1ccccc1C1CC(=O)Nc2cc(C)c(C)cc21 (stereo not drawn) do in these assays?
Calb FLC: 14; Beta cell apopt: 6; CSC inhib: 39; Mdm2 MdmX PPI: 60*; PP5 inh: 3; PP1 counter: -1; Mdm2 MdmX conf: 55*; Full FLuc ctr: 60*

Results for CSC(C(=O)c1cc2ccccc2o1)c1ccccc1 (stereo not drawn) ?
Calb FLC: -1; Beta cell apopt: -11; CSC inhib: 12; Mdm2 MdmX PPI: -1; PP5 inh: 1; PP1 counter: 6

Results for CCOC(=O)Cc1csc(NC(=O)c2ccc(Br)cc2)n1 ?
Calb FLC: -2; CSC inhib: -5; Mdm2 MdmX PPI: 27; PP5 inh: 2; PP1 counter: -1

How did CCOc1ccccc1C1CC(=O)Nc2cc3c(cc21)OCCO3 (stereo not drawn) do in these assays?
Calb FLC: -6; Beta cell apopt: 19; CSC inhib: 56; Mdm2 MdmX PPI: 70*; PP5 inh: 3; PP1 counter: 1; Mdm2 MdmX conf: 58*; Full FLuc ctr: 123*

Results for COc1ccc(N=C2NC(=O)/C(=C/c3ccc(O)c(OC)c3)S2)cc1 ?
Calb FLC: 50; Beta cell apopt: 36; CSC inhib: 49; Mdm2 MdmX PPI: 45; PP5 inh: 4; PP1 counter: 10
